KCNQ2 pot = enhances the rat KCNQ2 potassium channel. CHO-K1 KCNQ2, FluxOR thallium flux fluorescence; active compounds read high. B-score at 10 µM. 310,000 compounds, 0.54% hits. AID 2239;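 active = fluorescence ratio B-score at least 3 SD of library B-scores, with initial fluorescence B-score within 3 of them, cut at about 5.3 in these data; same plate scores as AID 2156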;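 note: B-score of peak minus minimum over baseline fluorescence ratio after K+ and Tl+ stimulus; positive B-score means potentiation of KCNQ2 with more thallium influx and brighter signal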
KCNQ2 block = KCNQ2 (rat) channel inhibition; CHO-K1 KCNQ2, FluxOR thallium flux, 20 min; active compounds read low; 310,000 compounds, 1.1% hits; B-score at 10 µM; O88943; AID 2156;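 active = fluorescence ratio B-score at most minus 3 library SDs, with starting brightness B-score within 2 library SDs, cut at about -5.5 in these data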
KCNQ2 inh conf = confirmation of rat KCNQ2 potassium channel inhibitors; shares compounds with KCNQ2 block; KCNQ2-expressing cells, thallium flux, inhibition; active compounds read low; activity change, negative = inhibition, % at 10 µM; 1,000 compounds, 57% hits; AID 493025
KCNQ1 spec = human KCNQ1 activity in KCNQ2 inhibitor specificity screen; shares compounds with KCNQ2 block; activity change, negative = inhibition, % at 10 µM; 1,000 compounds, 15% hits; KCNQ1-expressing cells, FluxOR thallium flux fluorescence; active compounds read low;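 active = activity change at least 3 SD of negative controls below their mean in both duplicate wells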;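 note: CHO cells stably transfected with KCNQ1 and depolarized by potassium stimulus; peak minus minimum fluorescence over baseline after thallium addition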
CHO Tl ctr = activity in parental CHO cells lacking KCNQ2; shares compounds with KCNQ2 block; thallium flux counter-screen; active compounds read low; activity change, % at 10 µM; 1,000 compounds, 14% hits; AID 493029
KCNQ2 inh confirm = rat KCNQ2 inhibition confirmed by electrophysiology; calls only at 10 µM; KCNQ2-expressing cells, automated patch clamp current; shares compounds with KCNQ2 block; 550 compounds, 49% hits
Each line names hits and unclear results; the compound was inactive in the other large screens (follow-up assays come after a bar, where shown). Most compounds without a hit are left out; they make up all but 1.6% or so of the library. Unless noted, the rule behind the calls is not given here.

Cn1c(COc2ccccc2O)[n+](C)c2ccccc21	none (no result: KCNQ2 pot)
COc1ccc(-c2oc3c4c(cc(OC)c3c(=O)c2CC=C(C)C)OC(C)(C)C=C4)c(OC)c1	KCNQ2 block -9.01 | KCNQ2 inh conf inactive | KCNQ1 spec inactive | CHO Tl ctr inactive
CCN1CCN(C(CNS(=O)(=O)c2ccccc2)c2cccnc2)CC1 (centres undefined)	none
COc1ccc(Br)cc1CNC(=O)Cn1nc(C)n2cccc2c1=O	none
Cc1cc(Sc2nc(N)ncc2[N+](=O)[O-])ncn1	none (no result: KCNQ2 pot)
CC(C)c1ccc(N2C(=O)CC(NNC(=O)c3cccnc3)C2=O)cc1 (centres undefined)	none (no result: KCNQ2 pot)
Cc1ccc(NC(=O)c2cc3c(CO)cnc(C)c3oc2=Nc2cccc(C(N)=O)c2)cc1	none (no result: KCNQ2 pot)
COc1cc2c(cc1OC)CN(CC(=O)Nc1cccc(C)c1)CC2	none (no result: KCNQ2 pot)
O=C(COc1ccccc1)NCC(c1ccco1)N1CCN(c2ccccc2)CC1 (centres undefined)	none (no result: KCNQ2 pot)
CCn1c(C)c(C)c2cc(C(=O)N3CCN(c4ccccc4)CC3)ccc21	KCNQ2 block -6.9 | KCNQ2 inh conf inactive | KCNQ1 spec inactive | CHO Tl ctr inactive
COc1ccc(-c2c[n+]3c4n2CCCCC4=C(c2ccc(Br)cc2)C3)cc1	KCNQ2 block -8.7 | KCNQ2 inh conf -33% | KCNQ1 spec inactive | CHO Tl ctr inactive | KCNQ2 inh confirm inactive
COC(=O)C1CCN(C(=O)Cn2nnc(-c3cccc(F)c3)n2)CC1	none (no result: KCNQ2 pot)
CCOc1ccc2c(c1)-c1c(ssc1=S)C(C)(C)N2C	KCNQ2 block -7 | KCNQ2 inh conf inactive | KCNQ1 spec inactive | CHO Tl ctr inactive
COc1cccc(CNC(=O)CCCC(=O)NC(C)CCc2ccccc2)c1 (centres undefined)	none (no result: KCNQ2 pot)
CCCOc1ccc(C(=O)N/N=C/c2c[nH]c3ccc(Br)cc23)cc1	none
COc1ccc(CNC(=O)C2CCCN(S(=O)(=O)c3ccccc3)C2)cc1 (centres undefined)	none (no result: KCNQ2 pot)
COc1ccc(C(=O)OC2CCN(c3ncc(C(F)(F)F)cc3Cl)CC2)cc1	KCNQ2 block -8.7 | KCNQ2 inh conf inactive | KCNQ1 spec inactive | CHO Tl ctr inactive
CC12CC(NC(=O)N1c1cccc(C(=O)N3CCN(c4ccccc4)CC3)c1)c1ccccc1O2 (centres undefined)	KCNQ2 block -7.32 | KCNQ2 inh conf inactive | KCNQ1 spec inactive | CHO Tl ctr inactive
CSCC[C@H](N)C(=O)NCC1CCC(C(=O)Nc2ccc3c(c2)OCO3)CC1 (some centres undefined)	none
CN(C)S(=O)(=O)c1cccc(NC(=O)CC23CC4CC(CC(C4)C2)C3)c1	none
O=C(COC(=O)c1cc(-c2ccco2)nc2ccccc12)NCc1ccccc1	KCNQ2 block -6.9 | KCNQ2 inh conf inactive | KCNQ1 spec inactive | CHO Tl ctr inactive
COc1ccc(CCNC(=O)c2cc(-c3ccco3)nc3ccccc23)cc1	KCNQ2 block -8.2 | KCNQ2 inh conf -27% | KCNQ1 spec inactive | CHO Tl ctr inactive | KCNQ2 inh confirm active
O=c1c2ccccc2nc(COc2ccccc2)n1/N=C/c1ccco1	KCNQ2 block -10 | KCNQ2 inh conf inactive | KCNQ1 spec inactive | CHO Tl ctr inactive
CCOC(=O)[C@@H]1[C@H]2COc3cc(OC)ccc3[C@H]2N2C(=O)N(c3ccc(C)cc3)C(=O)[C@@]12C	none
Cc1cccc(C)c1OCC(=O)Nc1cccc(-c2nnc(-c3ccccc3)o2)c1	KCNQ2 block -9.5 | KCNQ2 inh conf -28% | KCNQ1 spec inactive | CHO Tl ctr inactive | KCNQ2 inh confirm inactive
Cc1ccc([N+](=O)[O-])cc1NC(=S)NC(=O)c1c(Cl)cnn1C	none
Cc1ccc(S(=O)(=O)/N=C(/NC(=S)Nc2ccccc2)c2ccccc2)cc1	none (no result: KCNQ2 pot)
CCn1c(=NC(=O)CSC(C)=O)sc2cc(F)ccc21	none
COc1ccc(-c2cc(C(=O)N3CCCCCC3)c3ccccc3n2)c(OC)c1	none (no result: KCNQ2 pot)
COc1ccccc1CNC(=O)Cn1ccsc1=N	none
CCc1cc(/C(Cc2ccc3ccccc3n2)=N\O)c(O)cc1O	KCNQ2 block -12 | KCNQ2 inh conf -35% | KCNQ1 spec -42% | CHO Tl ctr -27% | KCNQ2 inh confirm active
CN1/C(=C\C(=S)NC(=O)c2cccc(Br)c2)C(C)(C)c2ccccc21	KCNQ2 block -7.8 | KCNQ2 inh conf -22% | KCNQ1 spec inactive | CHO Tl ctr inactive | KCNQ2 inh confirm active
